TDP1 cell CPT: growth inhibition of DT40 Tdp1-/-;hTDP1 cells with camptothecin (screen for TDP1 inhibitors) | 420,000 compounds, 12% hits | chicken DT40 Tdp1-/-;hTDP1 cells + 20 nM CPT, ATP luminescence, 48 h | Potency, µM (doses to about 46.2 µM), inactives show top-dose activity change, negative = growth inhibition, hits mostly inhibitors | AID 686979; also: nearly all actives have a fitted effect of over 55% in size
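Chicken DT40 Tdp1-/- cells stably complemented with human TDP1 were seeded at 400 cells/well in medium containing 20 nM camptothecin, exposed to pin-transferred compounds, and grown at 37 °C for at least 48 hr. Viability was read as ATP luminescence.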
RORg inh: inhibitors of mouse ROR gamma transcriptional activity | P51450 | Drosophila S2 Gal4-RORgamma UAS-luciferase reporter, 20 h | Potency, µM (titrated, usually from 53.6 µM), inactives show at the top dose activity change, negative = inhibition, usual class: inhibitors | 310,000 compounds, 5.4% hits; also: nearly all actives have a fitted effect of over 60% in size
Target sequence (P51450 whole entry, looked up, the tested form may be a part): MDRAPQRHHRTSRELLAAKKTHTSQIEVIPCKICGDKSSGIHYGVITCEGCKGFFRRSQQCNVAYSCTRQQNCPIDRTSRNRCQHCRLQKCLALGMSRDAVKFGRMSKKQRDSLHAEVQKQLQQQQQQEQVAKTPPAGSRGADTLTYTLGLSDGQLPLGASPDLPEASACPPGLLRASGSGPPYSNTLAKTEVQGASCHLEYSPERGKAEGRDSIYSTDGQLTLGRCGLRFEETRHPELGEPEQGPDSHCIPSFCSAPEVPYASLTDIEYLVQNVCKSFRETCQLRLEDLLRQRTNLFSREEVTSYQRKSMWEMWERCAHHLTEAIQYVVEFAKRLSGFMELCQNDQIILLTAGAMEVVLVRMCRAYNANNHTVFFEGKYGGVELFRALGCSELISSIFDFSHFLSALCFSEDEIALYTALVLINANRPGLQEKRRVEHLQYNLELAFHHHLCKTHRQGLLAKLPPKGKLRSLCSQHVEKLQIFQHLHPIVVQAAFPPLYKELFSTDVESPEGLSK
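Schneider cells (Drosophila), stable Gal4 DBD–ROR gamma + UAS-luc; 1 hr cmpd preincubation; Cu2+ induction 700 uM final; 20 hr ambient; luminescence.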
Gal4-VP16 FLuc: Gal4-VP16 reporter inhibition counter-screen | Potency, µM (titrated, usually from 53.6 µM), for inactives: at the top dose activity, negative = inhibition, actives largely listed as inhibitors | 310,000 compounds, 3.5% hits | Drosophila S2 Gal4-VP16 UAS-luciferase, luminescence, 20 h;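 also: Gal4-VP16 expression switched on by copper sulfate through the metallothionein promoter; nearly all actives have a fitted effect of over 50% in size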
12-LOX inh: blocks human arachidonate 12S-lipoxygenase | P18054 | purified 12hLO, xylenol orange hydroperoxide absorbance | Potency, µM (top dose mostly 108 µM), inactives show at the top dose activity change, negative = inhibition, actives largely listed as inhibitors | 580,000 compounds, 1.1% hits
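Hydroperoxide product was detected by ferrous iron/xylenol orange as the 573 to 405 nm absorbance ratio. Arachidonic acid at 40 uM (final) was turned over for 30 min at room temperature by 150 nM human 12hLO, pH 7.0 Hepes buffer, after 15 min compound preincubation.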
ELG1 repair inh: ELG1-dependent DNA repair inhibition; HEK293T ELG1-luciferase reporter, luminescence, 16 h; DNA damage induced by 5-fluorouridine; Potency, µM (doses to about 46.1 µM), inactives show top-dose activity change, negative = inhibition, hits mostly inhibitors; 330,000 compounds, 2.3% hits; also: nearly all actives have a fitted effect of over 55% in size
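Reporter activity after DNA damage by 5-fluorouridine is monitored. Compound-treated cells incubate 16 hr at 37 °C, then ONE-Glo is added for 30 min before luminescence reading.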
DT40 TDP1 no CPT: qHTS for Inhibitors of human tyrosyl-DNA phosphodiesterase 1 (TDP1): qHTS in cells in absence of CPT | DT40 Tdp1-/- hTDP1 cells, no CPT, ATP luminescence, 48 h | 420,000 compounds, 15% hits | AID 686978, 2013 | Potency, µM (series often up to 46.2 µM), inactives show top-dose activity change, negative = growth inhibition, hits mostly inhibitors; also: nearly all actives have a fitted effect of over 55% in size
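Chicken DT40 Tdp1-/- cells complemented with human TDP1, screened without camptothecin (DMSO vehicle only), 400 cells/well. Compounds pin-transferred, cells incubated at 37 °C for at least 48 hr. Growth read as ATP-dependent luminescence (CellTiter-Glo, 30 min at RT).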
Numbers without * were called inactive; [ ] = another dose, or the depositor's remark. This is a sample that favours compounds with a hit; in the whole collection about 15% have one here. Calls follow the shape of the dose curve; as a rule, active = well fitted curve in the direction sought with a large enough effect; inconclusive = small, poorly fitted or top-dose-only effect, or another doubt; inactive = no such curve, though single readings can be large; an effect the other way counts as inactive or inconclusive. % is scaled to controls: 0 for no effect and ±100 for the full control effect; potency is read from the fitted curve at half-maximal effect.

What do the screens show for `COCC(=O)NC[C@H]1CCN(Cc2ccc3c(c2)CCO3)C[C@H]1N(C)C`?
12-LOX inh: 76.7%

How did CCOc1cc(/C=N/NC(=O)c2cccc([N+](=O)[O-])c2)ccc1OS(=O)(=O)c1ccccc1 do in these assays?
TDP1 cell CPT: inconclusive; RORg inh: 7.94µM*; Gal4-VP16 FLuc: 14.1µM*; 12-LOX inh: -14.2%; ELG1 repair inh: inconclusive; DT40 TDP1 no CPT: 18.4µM*

How did CC(C)c1ccc(N(CC(=O)NCCCN2CCOCC2)S(=O)(=O)c2ccccc2)cc1 do in these assays?
TDP1 cell CPT: 18.4µM*; 12-LOX inh: -1.9%; ELG1 repair inh: inconclusive; DT40 TDP1 no CPT: 25.9µM*

What do the screens show for `C/C=C/c1ccc(OCc2ccc(C#N)cc2)c(OC)c1`?
12-LOX inh: -20.0%

How did CCNC(=O)CNc1nc(C(F)(F)F)nc2ccccc12 do in these assays?
12-LOX inh: 4.5%

What do the screens show for `CCc1ccc(OCC(=O)N(Cc2ccco2)Cc2ccco2)cc1`?
TDP1 cell CPT: inconclusive; 12-LOX inh: -10.7%; DT40 TDP1 no CPT: 20.6µM*

How did CCCc1cc(C(=O)N2CC[C@@H]3[C@@H](CCC(=O)N3CC(C)C)C2)ccn1 do in these assays?
12-LOX inh: 6.5%

Results for c1ccc(C2[C@H]3CN(Cc4cccnc4)[C@H](c4ccccc4)C34CC2(c2ccccc2)C4)cc1 (some centres not stated) ?
TDP1 cell CPT: inconclusive; RORg inh: -33.9%; Gal4-VP16 FLuc: -5.9%; 12-LOX inh: -5.2%; ELG1 repair inh: -1.9%; DT40 TDP1 no CPT: 14.6µM*

Results for COc1ccc(CNC(=O)c2coc(=O)c3ccccc23)c(OC)c1 ?
TDP1 cell CPT: -22.8%; RORg inh: 43.5%; Gal4-VP16 FLuc: -8.3%; 12-LOX inh: -0.6%; ELG1 repair inh: -0.6%; DT40 TDP1 no CPT: inconclusive

Results for O=C(O)C1C2C=CC(C2)C1C(=O)NCc1ccc(Cl)c(Cl)c1 (configuration not stated) ?
TDP1 cell CPT: 14.6µM*; RORg inh: 41.9%; Gal4-VP16 FLuc: 2.1%; 12-LOX inh: -4.8%; ELG1 repair inh: -11.5%; DT40 TDP1 no CPT: -4.0%

What do the screens show for `CCOc1ccc2nc(NC(=O)C3CCN(C(=O)c4ccco4)CC3)sc2c1`?
TDP1 cell CPT: inconclusive; RORg inh: 33.6%; Gal4-VP16 FLuc: 12.9%; 12-LOX inh: inconclusive; ELG1 repair inh: inconclusive; DT40 TDP1 no CPT: inconclusive

Results for COc1ccc(-c2n[nH]c(=S)n2-c2ccccc2C)cc1 ?
TDP1 cell CPT: 1.8%; RORg inh: 5.62µM*; Gal4-VP16 FLuc: 6.31µM*; 12-LOX inh: inconclusive; ELG1 repair inh: -2.4%; DT40 TDP1 no CPT: -9.8%

Results for CCN(CC)C(=O)[C@H]1C[C@H](CC(=O)NCc2ccc(OC)c(OC)c2)C(=O)N2CCc3c([nH]c4ccc(Cl)cc34)[C@]12C ?
TDP1 cell CPT: inconclusive; 12-LOX inh: -2.3%; ELG1 repair inh: inconclusive; DT40 TDP1 no CPT: 23.1µM*

How did Cc1nn(Cc2ccc(Cl)c(Cl)c2)c(C)c1NC(=O)c1cn(-c2ccccc2)nc1-c1ccccc1 do in these assays?
TDP1 cell CPT: inconclusive; RORg inh: 18.2%; Gal4-VP16 FLuc: 2.9%; 12-LOX inh: 0.0%; ELG1 repair inh: inconclusive; DT40 TDP1 no CPT: inconclusive

What do the screens show for `CN1CCC(N(C)S(=O)(=O)c2ccc(Cl)cc2)CC1`?
TDP1 cell CPT: -0.8%; RORg inh: -33.5%[1.91 µM]; Gal4-VP16 FLuc: 0.5%; 12-LOX inh: -3.7%; ELG1 repair inh: 7.5%; DT40 TDP1 no CPT: 18.2%

What do the screens show for `COc1ccc(N2C(=O)C(=O)/C(=C(/O)c3ccc(C)cc3)C2c2cccnc2)cc1` (configuration not stated)?
TDP1 cell CPT: 9.5%; RORg inh: -3.1%; Gal4-VP16 FLuc: inconclusive; 12-LOX inh: -11.9%; ELG1 repair inh: inconclusive; DT40 TDP1 no CPT: 0.9%

Results for CCN(CC)S(=O)(=O)c1ccc(OCC(=O)NCc2ccco2)cc1 ?
TDP1 cell CPT: inconclusive; RORg inh: 10.2%; Gal4-VP16 FLuc: -2.1%; 12-LOX inh: -7.7%; ELG1 repair inh: 14.7%; DT40 TDP1 no CPT: -18.9%

Screens as filed in PubChem.
